# Reference: the supplement of paper PMC10732440
# ± gives the standard deviation of the averaged measurements.
# Test system: Caenorhabditis elegans N2 infected with Nematocida parisii ERTm1
# Experiment: progeny production relative to DMSO uninfected control; higher = more progeny despite microsporidia infection (inhibition of infection with low host toxicity)
# Conditions: infection time 6 days
# How it was run: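 Bleach-synchronised wild-type C. elegans L1 larvae (100 per well) were placed in 96-well plates with K-medium, E. coli OP50 and 15,000 N. parisii spores/μL, with compound pinned to 100 μM or 40 μM in 1% DMSO. Plates were shaken at 21°C for 6 days; worms were then Rose Bengal-stained, flatbed-scanned and counted with WorMachine, each compound and dose tested three times. Progeny production is given as a percentage of the spore-free vehicle control, averaged across replicates.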
SMILES,progeny production (40 µM) [%],progeny production (100 µM) [%]
C[C@H](NC(=O)C(=O)Nc1ccccc1C(C)(C)C)C(=O)N[C@@H](CC(=O)O)C(=O)COc1c(F)c(F)cc(F)c1F,5.12 ± 0.88,15 ± 11
CCCCc1ccc(S(=O)(=O)Nc2cc(C)on2)cc1,7.98 ± 1.1,25 ± 22
NC(=O)c1c(N)sc2c1CCCCC2,3.71 ± 1.1,8.33 ± 4.8
N[C@H](CCC(=O)N[C@@H](Cc1c[nH]c2ccccc12)C(=O)O)C(=O)O,6.53 ± 2.2,14.8 ± 3.7
CCC(CC)[C@H](NC(C)=O)[C@@H]1[C@H](O)[C@@H](C(=O)O)C[C@H]1NC(=N)N,6.29 ± 2.5,7.52 ± 7.1
NC[C@H]1O[C@H](O[C@H]2[C@H](O)[C@@H](O[C@H]3O[C@H](CO)[C@@H](O)[C@H](N)[C@H]3O)[C@H](N)C[C@@H]2N)[C@H](N)C[C@@H]1O,6.6 ± 2.4,11.7 ± 16
CCC[C@@H]1C[C@@H](C(=O)N[C@@H]([C@H]2O[C@H](SC)[C@H](O)[C@@H](O)[C@H]2O)[C@H](C)Cl)N(C)C1,6.74 ± 4.3,7.36 ± 5.1
CO/N=C(\C(=O)N[C@@H]1C(=O)N2C(C(=O)OCOC(=O)C(C)(C)C)=C(/C=C\c3scnc3C)CS[C@H]12)c1csc(N)n1,4.46 ± 2.2,13.1 ± 5.6
NC1C2CC3CC(C2)CC1C3 (centres undefined),4.96 ± 2.6,13.2 ± 3.6
Cc1onc(-c2ccccc2Cl)c1C(=O)N[C@@H]1C(=O)N2[C@@H]1SC(C)(C)[C@@H]2C(=O)O,2.76 ± 1.9,19.1 ± 12
O=C(O)/C=C/C=C/c1cccc(Oc2cc(Cl)cc(Cl)c2)c1,7.69 ± 2.2,13 ± 7.6
O=C(CSc1nnc(Br)n1-c1ccc(C2CC2)c2ccccc12)Nc1ccc(C(=O)O)cc1Cl,3.49 ± 1.1,15.1 ± 5.4
